Screening results deposited in PubChem BioAssay by National Center for Advancing Translational Sciences (NCATS).
An excerpt weighted towards active compounds, which were near 21% of everything screened.
TDP1 cell noCPT: qHTS for Inhibitors of human tyrosyl-DNA phosphodiesterase 1 (TDP1): qHTS in cells in absence of CPT; 420,000 compounds, 15% hits; DT40 Tdp1-/- hTDP1 cells, no CPT, ATP luminescence, 48 h; Potency, µM (titrated, usually from 46.2 µM), usual class: inhibitors; further: nearly all actives have a fitted effect of over 55% in size
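Readout: luminescence from CellTiter-Glo after 30 min in the dark at RT. Cells: DT40 Tdp1-/- with stable hTDP1, 400/well. Exposure: compounds alone, ≥48 hr, 37 °C.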
RORg inh: blocks mouse ROR gamma transcriptional activity; P51450; Drosophila S2 Gal4-RORgamma UAS-luciferase reporter, 20 h; Potency, µM (highest dose often 53.6 µM), usual class: inhibitors; 310,000 compounds, 5.4% hits; AID 2551; further: nearly all actives have a fitted effect of over 60% in size
Target sequence (P51450 whole entry, looked up, the tested form may be a part): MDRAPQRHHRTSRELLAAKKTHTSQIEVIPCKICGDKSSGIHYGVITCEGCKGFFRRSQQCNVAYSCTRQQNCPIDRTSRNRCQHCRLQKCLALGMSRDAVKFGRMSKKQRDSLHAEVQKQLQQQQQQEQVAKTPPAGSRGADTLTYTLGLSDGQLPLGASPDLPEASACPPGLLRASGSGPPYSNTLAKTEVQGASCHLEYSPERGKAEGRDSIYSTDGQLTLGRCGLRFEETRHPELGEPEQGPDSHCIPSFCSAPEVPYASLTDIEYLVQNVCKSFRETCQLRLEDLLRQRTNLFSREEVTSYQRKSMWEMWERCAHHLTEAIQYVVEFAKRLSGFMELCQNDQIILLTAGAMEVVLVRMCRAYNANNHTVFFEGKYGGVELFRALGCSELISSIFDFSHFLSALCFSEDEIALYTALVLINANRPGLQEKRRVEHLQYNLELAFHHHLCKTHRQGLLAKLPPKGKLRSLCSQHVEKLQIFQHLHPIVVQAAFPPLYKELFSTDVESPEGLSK
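Using a luciferase readout, inhibitors were identified by reduced reporter activity in Drosophila cells coexpressing a copper-inducible Gal4–ROR gamma fusion and UAS-driven Photinus luciferase, incubated 20 hr after 700 uM copper sulfate.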
IL-1B inflam inh: inflammasome signaling inhibition, IL-1 beta readout. THP-1 LPS/ATP IL-1B secretion, AlphaLISA, 16 h; stronger effect = lower value. activity change, % at 57.5 µM. 360,000 compounds, 4.7% hits. AID 743279; in the data active means activity change below about -50%; inconclusive means mostly about -30% to -49%
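THP-1 cells pretreated 1 hr with compounds (up to 57.5 uM final), then stimulated with LPS (250 ng/mL final) plus ATP (1.25 mM final); secreted IL-1B measured by AlphaLISA after 16 hr, decreased signal indicating inhibition.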
ELG1 repair inh: blocks ELG1-dependent DNA repair in HEK293T cells; 330,000 compounds, 2.3% hits; HEK293T ELG1-luciferase reporter, luminescence, 16 h; DNA damage induced by 5-fluorouridine; Potency, µM (highest dose often 46.1 µM), hits mostly inhibitors; further: nearly all actives have a fitted effect of over 55% in size
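Step one: seed 2,000 cells per well. Step two: pin-transfer compound or DMSO alongside 5-fluorouridine. Step three: incubate 16 hr, 37 °C, 5% CO2. Step four: add ONE-Glo, wait 30 min, read luminescence.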
DT40 TDP1 CPT: DT40-hTDP1 cell growth loss with CPT | Potency, µM (top dose mostly 46.2 µM), hits mostly inhibitors | chicken DT40 Tdp1-/-;hTDP1 cells + 20 nM CPT, ATP luminescence, 48 h | AID 686979 | 420,000 compounds, 12% hits; further: nearly all actives have a fitted effect of over 55% in size
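Chicken DT40 Tdp1-/- cells stably complemented with human TDP1 were seeded at 400 cells/well in medium containing 20 nM camptothecin, exposed to pin-transferred compounds, and grown at 37 °C for at least 48 hr. Viability was read as ATP luminescence.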
Gal4-VP16 FLuc: inhibits Gal4-VP16 luciferase reporter, ROR gamma counter-screen; 310,000 compounds, 3.5% hits; Drosophila S2 Gal4-VP16 UAS-luciferase, luminescence, 20 h; Potency, µM (top dose mostly 53.6 µM), most hits filed as inhibitors; AID 2546;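 further: Gal4-VP16 expression switched on by copper sulfate through the metallothionein promoter; nearly all actives have a fitted effect of over 50% in size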
Hits are given with their value; [ ] = remark or other dose. Unless noted, the call rests on the fitted dose curve; in most records, active means well fitted curve in the direction sought with a large enough effect; inconclusive means small, poorly fitted or top-dose-only effect, or another doubt; inactive means no such curve, though single readings can be large; an effect the other way counts as inactive or inconclusive.

Screening CCN(Cc1ccncc1)Cc1nc(-c2ccc(C(=O)OC)cc2)no1 returned TDP1 cell noCPT 20.6µM, RORg inh inactive, IL-1B inflam inh inactive, ELG1 repair inh inactive, DT40 TDP1 CPT inconclusive and Gal4-VP16 FLuc inactive.
Screening O=C(Nc1ccc(Cl)cc1)N(Cc1cccs1)Cc1cccs1 returned TDP1 cell noCPT inconclusive, RORg inh inconclusive, IL-1B inflam inh inactive, ELG1 repair inh inconclusive, DT40 TDP1 CPT 18.4µM and Gal4-VP16 FLuc inactive.
`CC(=O)C[C@@H](O)CC(=O)[C@@H]1OC(=O)[C@@H](C)C/C=C\Cc2ccccc21` gave TDP1 cell noCPT inactive, IL-1B inflam inh inactive, ELG1 repair inh inactive and DT40 TDP1 CPT inactive.
`O=C1/C(=C\c2ccccc2)CCC/C1=C/c1ccccc1` gave TDP1 cell noCPT 18µM, IL-1B inflam inh inactive and DT40 TDP1 CPT 21µM.
`CCCCOC(=S)NC(=O)c1sc2ccccc2c1Cl` gave TDP1 cell noCPT inactive, RORg inh 5.6µM, IL-1B inflam inh inactive, ELG1 repair inh inactive, DT40 TDP1 CPT inactive and Gal4-VP16 FLuc inconclusive.
`CCOC(=O)C1=C(C)NC(SC)=C(C#N)C1CC(C)C` (stereo unspecified) gave TDP1 cell noCPT 3.7µM, RORg inh inactive, IL-1B inflam inh inconclusive, ELG1 repair inh 10µM, DT40 TDP1 CPT 3.7µM and Gal4-VP16 FLuc inactive.
Screening CCN(CC)CCN(C(=O)c1ccc(C(=O)c2ccccc2)cc1)c1nc2ccc(OC)cc2s1 returned TDP1 cell noCPT inactive, RORg inh inactive, IL-1B inflam inh inconclusive, ELG1 repair inh inactive, DT40 TDP1 CPT inactive and Gal4-VP16 FLuc inactive.
`Cc1ccccc1OCC(=O)NCC(=O)OCC(=O)c1ccc([N+](=O)[O-])cc1` gave TDP1 cell noCPT 11µM, RORg inh inactive, IL-1B inflam inh inconclusive, ELG1 repair inh inactive, DT40 TDP1 CPT 26µM and Gal4-VP16 FLuc inactive.
O=S(=O)(c1ccc(Cl)cc1)c1nc(-c2ccco2)oc1SCc1ccccc1F was read as TDP1 cell noCPT 16µM and DT40 TDP1 CPT 23µM.
For CCOC(=O)c1c(C)[nH]c(C(=O)CN2C(=O)NC(CC)(c3ccccc3)C2=O)c1C (stereo unspecified) the results were TDP1 cell noCPT inconclusive, RORg inh inactive, IL-1B inflam inh inactive, ELG1 repair inh 16µM, DT40 TDP1 CPT inconclusive and Gal4-VP16 FLuc inactive.
`CCOC(=O)c1cc(NC(=O)c2ccc(C)cc2)c(=O)n2c1oc1ccc(Cl)cc12` gave TDP1 cell noCPT inactive and DT40 TDP1 CPT inactive.
Screening CCOC(=O)c1ncc2[nH]c3cccc(OC(C)C)c3c2c1C returned RORg inh 18µM and Gal4-VP16 FLuc inconclusive.
`O=C(c1ccc(CS(=O)c2cccc(Cl)c2)o1)N1CCN(C2CCCCC2)CC1` (stereo unspecified) gave TDP1 cell noCPT inactive, RORg inh inactive, IL-1B inflam inh inactive, ELG1 repair inh inconclusive, DT40 TDP1 CPT inactive and Gal4-VP16 FLuc inactive.
Screening CCc1nc2sc3c(O)cc(=O)[nH]c3c2cc1C returned TDP1 cell noCPT 12µM, RORg inh inactive, IL-1B inflam inh inactive, ELG1 repair inh inactive, DT40 TDP1 CPT inconclusive and Gal4-VP16 FLuc inactive.
Screening COc1cccc(NC(=O)C2CCC2)c1 returned TDP1 cell noCPT inactive, IL-1B inflam inh inactive, ELG1 repair inh inconclusive and DT40 TDP1 CPT inactive.
Screening CCOc1ccc(NC(=O)c2ccccn2)cc1 returned TDP1 cell noCPT 13µM, RORg inh 7.1µM, IL-1B inflam inh inactive, ELG1 repair inh inconclusive, DT40 TDP1 CPT inactive and Gal4-VP16 FLuc 4.5µM.
C#CCOCCOCCOCCNc1nc(N2CCN(C(=O)Cn3cc(CC(C)O)nn3)CC2)nc(N2CCN(C(=O)[C@H](CCCCN)n3cc(CC(C)O)nn3)CC2)n1 (stereo partly specified) was read as TDP1 cell noCPT inactive, IL-1B inflam inh inactive and DT40 TDP1 CPT inactive.
`C=CC[C@@H]1C=C[C@@H](O/N=C\[C@@H](NS(=O)(=O)c2ccc(C)cc2)[C@H](C)/C=C\CC(=O)OC)[C@@H](CO)O1` gave RORg inh inactive[10 µM] and Gal4-VP16 FLuc inactive[10 µM].
`CC(C)c1ccc(N2C(=O)CC(NNC(=O)c3ccccc3Cl)C2=O)cc1` (stereo unspecified) gave TDP1 cell noCPT inactive, RORg inh inconclusive, ELG1 repair inh inactive, DT40 TDP1 CPT inactive and Gal4-VP16 FLuc 3.2µM.
`C[C@H](O)CNC(=O)c1[nH]cnc1C(=O)Nc1cccc(Cl)c1` gave TDP1 cell noCPT inactive, IL-1B inflam inh inactive and DT40 TDP1 CPT inactive.
Screening Cc1ccc(C)c(CN2C(=O)c3ccccc3S(=O)(=O)c3ccc(C(=O)NCCc4ccc(Cl)cc4)cc32)c1 returned TDP1 cell noCPT inactive and DT40 TDP1 CPT inactive.
Screening Cc1cccc(OCC(=O)Nc2ccc(N3CCN(C(=O)c4ccccc4)CC3)cc2)c1C returned TDP1 cell noCPT inconclusive, RORg inh inactive, IL-1B inflam inh inactive, ELG1 repair inh inactive, DT40 TDP1 CPT inconclusive and Gal4-VP16 FLuc inactive.
Screening Cc1ccccc1NC(=O)CCN1CCN(C/C=C/c2ccccc2)CC1 returned TDP1 cell noCPT inconclusive, RORg inh inactive, IL-1B inflam inh inconclusive, ELG1 repair inh inconclusive, DT40 TDP1 CPT 21µM and Gal4-VP16 FLuc inactive.
`COc1ccc(-c2nnc(NC(=O)c3ccc(S(=O)(=O)N4CCc5ccccc5C4)cc3)o2)cc1` gave TDP1 cell noCPT 4.47µM, RORg inh 0.126µM, IL-1B inflam inh inactive, ELG1 repair inh inconclusive, DT40 TDP1 CPT 4.47µM and Gal4-VP16 FLuc 0.251µM.
CCc1nc2ccccc2c(=O)n1/N=C/c1ccc(OC)cc1 was read as TDP1 cell noCPT inactive, IL-1B inflam inh inactive and DT40 TDP1 CPT inactive.
COc1ccc(NC(=O)Cn2c(=O)n(Cc3ccco3)c(=O)c3sc4ccccc4c32)cc1Cl was read as TDP1 cell noCPT inactive and DT40 TDP1 CPT inactive.
